Measured values from the supplement of paper PMC4466140.

B1: unnamed (peptide)
chain: VQKRKLPLPGSIASA
B2: unnamed (peptide)
chain: RSKRLFPVRPMATAH

biological target: CaNbp2; test: SPOT peptide array binding signal intensity (averaged, normalized) (arbitrary units (background-subtracted, floor 0; scale differs between SH3 domains)); higher = stronger binding of the SH3 domain to the peptide
Procedure: (§1)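 GST-tagged SH3 domains from S. cerevisiae (Sc), A. gossypii (Ag), C. albicans (Ca) and S. pombe (Sp) were incubated at 10 ug/ml overnight at 4 C on cellulose SPOT membranes carrying 292 synthetic 15-mer peptides mined from the S. cerevisiae proteome (cysteines replaced by serines). Binding was detected with anti-GST antibody, HRP secondary and chemiluminescence, quantified with Genespotter, and reported as normalized spot intensities averaged over biological replicates.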

Binder | SPOT peptide array binding signal intensity
B1 | 70
B2 | 366

biological target: CaRvs167; test: as above
Procedure: as §1

Binder | SPOT peptide array binding signal intensity
B1 | 2.17
B2 | 27.8

biological target: CaRvs167-3; test: as above
Procedure: as §1

Binder | SPOT peptide array binding signal intensity
B1 | 4.62
B2 | 93.5

biological target: CaSho1; test: as above
Procedure: as §1

Binder | SPOT peptide array binding signal intensity
B1 | ≤ 0
B2 | 544

biological target: CaSla1-D1-D2; test: as above
Procedure: as §1

Binder | SPOT peptide array binding signal intensity
B1 | 118
B2 | 95

biological target: CaSla1-D3; test: as above
Procedure: as §1

Binder | SPOT peptide array binding signal intensity
B1 | ≤ 0
B2 | 22

biological target: ScAbp1; test: as above
Procedure: as §1

Binder | SPOT peptide array binding signal intensity
B1 | 100
B2 | 4

biological target: ScBbc1; test: as above
Procedure: as §1

Binder | SPOT peptide array binding signal intensity
B1 | 30.1
B2 | 10

biological target: ScBem1-D1; test: as above
Procedure: as §1

Binder | SPOT peptide array binding signal intensity
B1 | 16.5
B2 | 5

biological target: ScBzz1-D1; test: as above
Procedure: as §1

Binder | SPOT peptide array binding signal intensity
B1 | 21.2
B2 | 1.5

biological target: ScBzz1-D2; test: as above
Procedure: as §1

Binder | SPOT peptide array binding signal intensity
B1 | 10
B2 | 2

biological target: ScCyk3; test: as above
Procedure: as §1

Binder | SPOT peptide array binding signal intensity
B1 | ≤ 0
B2 | 216

biological target: ScFus1; test: as above
Procedure: as §1

Binder | SPOT peptide array binding signal intensity
B1 | ≤ 0
B2 | 255

biological target: ScHof1; test: as above
Procedure: as §1

Binder | SPOT peptide array binding signal intensity
B1 | 0.5
B2 | 1

biological target: ScHse1; test: as above
Procedure: as §1

Binder | SPOT peptide array binding signal intensity
B1 | 63
B2 | 998

biological target: ScLsb1; test: as above
Procedure: as §1

Binder | SPOT peptide array binding signal intensity
B1 | ≤ 0
B2 | 14.5

biological target: ScLsb2; test: as above
Procedure: as §1

Binder | SPOT peptide array binding signal intensity
B1 | ≤ 0
B2 | ≤ 0

biological target: ScLsb3; test: as above
Procedure: as §1

Binder | SPOT peptide array binding signal intensity
B1 | 525
B2 | 1050

biological target: ScLsb4; test: as above
Procedure: as §1

Binder | SPOT peptide array binding signal intensity
B1 | 11.5
B2 | 32.5

biological target: ScMyo3; test: as above
Procedure: as §1

Binder | SPOT peptide array binding signal intensity
B1 | ≤ 0
B2 | 5.5

biological target: ScMyo5; test: as above
Procedure: as §1

Binder | SPOT peptide array binding signal intensity
B1 | 1.5
B2 | 3

biological target: ScNbp2; test: as above
Procedure: as §1

Binder | SPOT peptide array binding signal intensity
B1 | ≤ 0
B2 | 384

biological target: ScPex13; test: as above
Procedure: as §1

Binder | SPOT peptide array binding signal intensity
B1 | 1
B2 | 3.5

biological target: ScRvs167; test: as above
Procedure: as §1

Binder | SPOT peptide array binding signal intensity
B1 | 340
B2 | 256

biological target: ScSho1; test: as above
Procedure: as §1

Binder | SPOT peptide array binding signal intensity
B1 | 50
B2 | 661

biological target: ScSla1-D1-D2; test: as above
Procedure: as §1

Binder | SPOT peptide array binding signal intensity
B1 | 180
B2 | 212

biological target: ScSla1-D3; test: as above
Procedure: as §1

Binder | SPOT peptide array binding signal intensity
B1 | 32.5
B2 | 34

biological target: SpAbp1-D1; test: as above
Procedure: as §1

Binder | SPOT peptide array binding signal intensity
B1 | 174
B2 | 118

biological target: SpBbc1; test: as above
Procedure: as §1

Binder | SPOT peptide array binding signal intensity
B1 | 0.5
B2 | ≤ 0

biological target: SpBzz1-D1; test: as above
Procedure: as §1

Binder | SPOT peptide array binding signal intensity
B1 | 232
B2 | 142

biological target: SpBzz1-D2; test: as above
Procedure: as §1

Binder | SPOT peptide array binding signal intensity
B1 | ≤ 0
B2 | 0.5

biological target: SpCyk3; test: as above
Procedure: as §1

Binder | SPOT peptide array binding signal intensity
B1 | 15
B2 | 5.5

biological target: SpHof1; test: as above
Procedure: as §1

Binder | SPOT peptide array binding signal intensity
B1 | 197
B2 | 99.2

biological target: SpHof1-2; test: as above
Procedure: as §1

Binder | SPOT peptide array binding signal intensity
B1 | 253
B2 | 5.5

biological target: SpHof1-3; test: as above
Procedure: as §1

Binder | SPOT peptide array binding signal intensity
B1 | 397
B2 | 550

biological target: SpHse1; test: as above
Procedure: as §1

Binder | SPOT peptide array binding signal intensity
B1 | 34.1
B2 | 350

biological target: SpLsb1; test: as above
Procedure: as §1

Binder | SPOT peptide array binding signal intensity
B1 | 50.6
B2 | 3

biological target: SpLsb4; test: as above
Procedure: as §1

Binder | SPOT peptide array binding signal intensity
B1 | 275
B2 | 624

biological target: SpMyo1; test: as above
Procedure: as §1

Binder | SPOT peptide array binding signal intensity
B1 | ≤ 0
B2 | 1

biological target: SpNbp2; test: as above
Procedure: as §1

Binder | SPOT peptide array binding signal intensity
B1 | 7
B2 | 235

biological target: SpPex13; test: as above
Procedure: as §1

Binder | SPOT peptide array binding signal intensity
B1 | ≤ 0
B2 | 11

biological target: SpRvs167; test: as above
Procedure: as §1

Binder | SPOT peptide array binding signal intensity
B1 | 55.4
B2 | 52.2

biological target: SpSla1-D1-D2; test: as above
Procedure: as §1

Binder | SPOT peptide array binding signal intensity
B1 | 16.2
B2 | 1

biological target: SpSla1-D3; test: as above
Procedure: as §1

Binder | SPOT peptide array binding signal intensity
B1 | ≤ 0
B2 | 13

biological target: AgAbp1; test: as above
Procedure: as §1

Binder | SPOT peptide array binding signal intensity
B2 | 39.5

biological target: AgBbc1; test: as above
Procedure: as §1

Binder | SPOT peptide array binding signal intensity
B2 | 36.2

biological target: AgBem1-D1; test: as above
Procedure: as §1

Binder | SPOT peptide array binding signal intensity
B2 | 89

biological target: AgBzz1-D1; test: as above
Procedure: as §1

Binder | SPOT peptide array binding signal intensity
B2 | 13

biological target: AgBzz1-D2; test: as above
Procedure: as §1

Binder | SPOT peptide array binding signal intensity
B2 | 11.5

biological target: AgCyk3; test: as above
Procedure: as §1

Binder | SPOT peptide array binding signal intensity
B2 | 3

biological target: AgFus1; test: as above
Procedure: as §1

Binder | SPOT peptide array binding signal intensity
B2 | 190

biological target: AgHof1; test: as above
Procedure: as §1

Binder | SPOT peptide array binding signal intensity
B2 | 3.5

biological target: AgHse1; test: as above
Procedure: as §1

Binder | SPOT peptide array binding signal intensity
B2 | 632

biological target: AgLsb1; test: as above
Procedure: as §1

Binder | SPOT peptide array binding signal intensity
B2 | 3

biological target: AgLsb4; test: as above
Procedure: as §1

Binder | SPOT peptide array binding signal intensity
B2 | 51

biological target: AgMyo5; test: as above
Procedure: as §1

Binder | SPOT peptide array binding signal intensity
B2 | 0.5

biological target: AgNbp2; test: as above
Procedure: as §1

Binder | SPOT peptide array binding signal intensity
B2 | 218

biological target: AgRvs167; test: as above
Procedure: as §1

Binder | SPOT peptide array binding signal intensity
B2 | 4.33

biological target: AgSho1; test: as above
Procedure: as §1

Binder | SPOT peptide array binding signal intensity
B2 | 79

biological target: AgSla1-D1-D2; test: as above
Procedure: as §1

Binder | SPOT peptide array binding signal intensity
B2 | 469

biological target: AgSla1-D3; test: as above
Procedure: as §1

Binder | SPOT peptide array binding signal intensity
B2 | 10.2

biological target: CaAbp1-D1; test: as above
Procedure: as §1

Binder | SPOT peptide array binding signal intensity
B2 | 451

biological target: CaAbp1-D2; test: as above
Procedure: as §1

Binder | SPOT peptide array binding signal intensity
B2 | 414

biological target: CaBbc1; test: as above
Procedure: as §1

Binder | SPOT peptide array binding signal intensity
B2 | 128

biological target: CaBem1-D1; test: as above
Procedure: as §1

Binder | SPOT peptide array binding signal intensity
B2 | 7

biological target: CaBzz1-D1; test: as above
Procedure: as §1

Binder | SPOT peptide array binding signal intensity
B2 | 53

biological target: CaBzz1-D2; test: as above
Procedure: as §1

Binder | SPOT peptide array binding signal intensity
B2 | 51.5

biological target: CaCyk3; test: as above
Procedure: as §1

Binder | SPOT peptide array binding signal intensity
B2 | 64.5

biological target: CaFus1; test: as above
Procedure: as §1

Binder | SPOT peptide array binding signal intensity
B2 | 402

biological target: CaHof1; test: as above
Procedure: as §1

Binder | SPOT peptide array binding signal intensity
B2 | ≤ 0

biological target: CaHse1; test: as above
Procedure: as §1

Binder | SPOT peptide array binding signal intensity
B2 | 14.2

biological target: CaLsb1; test: as above
Procedure: as §1

Binder | SPOT peptide array binding signal intensity
B2 | 0.5

biological target: CaLsb4; test: as above
Procedure: as §1

Binder | SPOT peptide array binding signal intensity
B2 | 502

biological target: CaMyo5; test: as above
Procedure: as §1

Binder | SPOT peptide array binding signal intensity
B2 | ≤ 0
